# Experimental data reported in PubChem BioAssay (EPA / NIEHS).
# Records with an inconclusive call do not appear. The source made the active and inactive calls. The calls were made as follows: active = hit-call score of the fitted dose curve at least 0.9, where 1 is the maximum; inconclusive = response in the unintended direction; inactive = score below 0.9.
# Test: Tanguay_ZF_120hpf_SNOU_legacy: (Legacy) Oregon State University Tanguay Lab 120 Hour Post-fertilization zebrafish Assay for Snout Malformation (AID 2283637)
# Procedure: Tanguay_ZF_120hpf_legacy is a whole embryo, multiplexed endpoint assay using zebrafish larvae exposed for 120 hours post fertilization on a 96-well plate.Tanguay_ZF_120hpf_SNOU_legacy is one of one assay component(s) measured or calculated from the Tanguay_ZF_120hpf_legacy assay. It is designed to make measurements of zebrafish development as detected with brightfield microscopy of developing zebrafish embryos.Data from the assay component Tanguay_ZF_120hpf_SNOU_legacy was analyzed into 1 assay endpoints. This assay endpoint, Tanguay_ZF_120hpf_SNOU_legacy, was analyzed in the positive analysis fitting direction relative to DMSO as the negative control and baseline of activity. Using a type of morphology reporter, gain-of-signal activity can be used to understand changes in developmentals as they relate to the whole embryo. To generalize the intended target to other relatable targets, this assay endpoint is annotated to the zebrafish development intended target family, where the subfamily is embryonic snout morphogenesis.
# Zebrafish husbandry: Tropical 5D wild-type adult zebrafish were housed in at an approximate density of 1000 per 100 gallon tank at the Sinnhuber Aquatic Research Laboratory, Oregon State University, Corvallis, OR. Each tank was kept at standard laboratory conditions of 28C on a 14-h light/10-h dark photoperiod in fish water consisting of reverse osmosis water supplemented with a commercially available salt (Instant Ocean). Spawning funnels were placed into the tanks the night prior, and embryos were collected and staged. To increase bioavailability, the chorion was enzymatically removed using pronase (63.6mg/ml, >/= 3.5U/mg, Sigma-Aldrich: P5147) at 4 hours post fertilization (hpf) using a custom automated dechorionator.Chemical exposures: Six hpf dechorionated embryos were placed 1 embryo per well in a 96-well plate prefilled with 90 ul of EM using automated embryo placement systems (AEPS). Ten microliters of each row of dilution plate 2 was added to 2 exposure plates. The final DMSO concentration used was 0.64% (vol/vol). Thirty-two embryos were also exposed to 5uM trimethyltin chloride (positive control). Plates were sealed to prevent evaporation and foil covered to reduce light exposure and kept in a 28C incubator. Embryos were statically exposed until 120 hpf. At 24 hpf, embryos were assessed for photomotor response using a custom photomotor response analysis tool (PRAT) and for developmental toxicity endpoints (MO24: mortality at 24 hpf, DP: developmental progression, SM: spontaneous movement, and NC: notochord distortion). At 120 hpf, locomotor activity was measured using Viewpoint Zebralab and assessed for 18 endpoints. Zebrafish acquisition and analysis program (ZAAP), a custom program designed to inventory, acquire, and manage zebrafish data, was used to collect developmental endpoints as either present or absent (i.e., binary responses were recorded). If mortality occurred for an embryo (at either 24 or 120 hpf), the non-mortality endpoints were not measured.
Structure (SMILES),outcome,AC50
ClC1=C(Cl)[C@]2(Cl)[C@@H]3[C@H]4C[C@H]([C@@H]5O[C@H]45)[C@@H]3[C@@]1(Cl)C2(Cl)Cl,inactive,–
CCC(C)(c1ccc(O)cc1)c1ccc(O)cc1,–,46.2 µM (active)
CO/C=C(/C(=O)OC)c1ccccc1COc1cccc(C(F)(F)F)n1,–,2.99 µM (active)
Oc1ccc(Cl)cc1Cl,inactive,–
COS(=O)(=O)OC,inactive,–
NS(=O)(=O)C(F)(F)C(F)(F)C(F)(F)C(F)(F)C(F)(F)C(F)(F)C(F)(F)C(F)(F)F,inactive,–
C=CC(=O)NCNC(=O)C=C,inactive,–
CCOP(=S)(OCC)SCSC(C)(C)C,inactive,–
CCNc1nc(NC(C)C)nc(SC)n1,inactive,–
Oc1c(Cl)c(Cl)c(Cl)c(Cl)c1Cl,inactive,–
O=NN(c1ccccc1)c1ccccc1,inactive,–
CC1=C2C[C@H]3[C@@H](CC=C4C[C@@H](O)CC[C@@]43C)[C@@H]2CC[C@]12O[C@@H]1C[C@H](C)CN[C@H]1[C@H]2C,–,21 µM (active)
O=C(NC(=O)c1c(F)cccc1F)Nc1cc(Cl)c(OC(F)(F)C(F)F)c(Cl)c1,inactive,–
C[C@]12CCC(=O)C=C1CC[C@@H]1[C@@H]2CC[C@]2(C)C(=O)CC[C@@H]12,–,37.7 µM (active)
ClC1=C(Cl)[C@]2(Cl)[C@@H]3[C@@H]4C[C@@H]([C@H]5O[C@@H]45)[C@@H]3[C@@]1(Cl)C2(Cl)Cl,inactive,–
O=S(=O)(O)C(F)(F)C(F)(F)C(F)(F)C(F)(F)C(F)(F)C(F)(F)F,inactive,–
CC(C)C(=O)OCC(C)(C)C(OC(=O)C(C)C)C(C)C (stereo not given),inactive,–
Cc1cccc([N+](=O)[O-])c1,inactive,–
CCSC(=O)N(CC)C1CCCCC1,inactive,–
CCC(=O)O[C@H]1CC[C@H]2[C@@H]3CCC4=CC(=O)CC[C@]4(C)[C@H]3CC[C@]12C,inactive,–

Structure (SMILES),outcome,AC50
Cc1cc(O)ccc1Cl,inactive,–
C1CC2OC2CC1C1CO1 (stereo not given),inactive,–
Cc1ccccc1CO[C@@H]1C[C@@]2(C(C)C)CC[C@]1(C)O2,inactive,–
Cc1ccc(O)c(C)c1,inactive,–
Cc1cc2c3c(c1)C(c1ccccc1)=N[C@@H](NC(=O)c1ccncc1)C(=O)N3CC2,inactive,–
Cc1ccccc1O,inactive,–
O=C(N[C@H]1CN2CCC1CC2)c1cc2ccoc2cn1,inactive,–
CCOCCOC(C)=O,inactive,–
CCCCCCCCOC(=O)c1ccccc1C(=O)OCCCCCCCC,inactive,–
CC(C)(O)C(=O)Nc1ccc([N+](=O)[O-])c(C(F)(F)F)c1,–,7.43 µM (active)
Oc1ccc(C(c2ccc(O)cc2)(C(F)(F)F)C(F)(F)F)cc1,–,53.8 µM (active)
O=C(NC(=O)c1cc(F)c(F)cc1Cl)Nc1cc(F)ccc1N1CCC(C(=O)O)CC1,inactive,–
O=C(O)C(F)(F)C(F)(F)C(F)(F)C(F)(F)C(F)(F)C(F)(F)C(F)(F)C(F)(F)C(F)(F)F,inactive,–
Nn1cnnc1,inactive,–
CCC(C)c1cc([N+](=O)[O-])cc([N+](=O)[O-])c1O (stereo not given),inactive,–
C=CC(N)=O,inactive,–
CCCCCCOC(=O)c1ccccc1C(=O)OCCCCCC,inactive,–
CC#Cc1cc(C)nc(Nc2ccccc2)n1,inactive,–
CCCCCCCCCC[N+](C)(C)CCCCCCCCCC,inactive,–
c1cc2ccc3cccc4ccc(c1)c2c34,inactive,–
